GPR151 ag – activates the human receptor GPR151 | Q8TDV0 | activation, % at 11.2 µM | PathHunter beta-arrestin GPR151 cells, luminescence | 650,000 compounds, 1% hits; in the data active means activation above about 4.9%;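 further: 0% = median of compound wells and 100% = cells with positive control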
MITF inh – human MITF inhibition, primary screen; AlphaScreen MITF homodimerization, bead proximity signal; O75030; AID 1259374; inhibition, % at 2.6 µM; 650,000 compounds, 0.91% hits; in the data active means inhibition above about 50%;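 further: 0% = vehicle wells with protein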
Target sequence (O75030 whole entry, looked up): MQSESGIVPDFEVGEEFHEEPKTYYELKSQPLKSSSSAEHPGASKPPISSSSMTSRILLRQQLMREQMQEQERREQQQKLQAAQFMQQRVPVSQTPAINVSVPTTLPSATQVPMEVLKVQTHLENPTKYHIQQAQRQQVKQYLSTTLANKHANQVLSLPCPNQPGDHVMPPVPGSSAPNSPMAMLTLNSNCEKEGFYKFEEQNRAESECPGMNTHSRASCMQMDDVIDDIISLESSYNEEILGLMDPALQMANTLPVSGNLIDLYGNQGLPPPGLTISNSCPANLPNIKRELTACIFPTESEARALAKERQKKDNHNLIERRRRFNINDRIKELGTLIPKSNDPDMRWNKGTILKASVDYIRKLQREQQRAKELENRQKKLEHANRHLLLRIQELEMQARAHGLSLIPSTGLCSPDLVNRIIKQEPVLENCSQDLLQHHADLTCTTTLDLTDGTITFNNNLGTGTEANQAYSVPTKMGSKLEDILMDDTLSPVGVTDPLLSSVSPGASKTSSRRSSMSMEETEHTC
TEAD-YAP block – TEAD-YAP interaction inhibition; AID 1259422; inhibition, % at 9.12 µM; 640,000 compounds, 1.4% hits; HEK-TIYL cells, TEAD-Gal4/YAP UAS-luciferase luminescence; in the data active means inhibition above about 32%;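 further: 0% = median of test compound wells and 100% = reference inhibitor wells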
FBW7 activator – activators of human E3 ligase FBW7; normalized activity (activation), % at 26.1 µM; AlphaScreen FBW7–phospho-cyclin E peptide binding, activator screen; Q969H0; 650,000 compounds, 0.13% hits; in the data active means normalized activity above about 1.9%;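 further: purified mutant Fbw7 with reduced substrate affinity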
GPR151 conf act – confirmation of human GPR151 activators. shares compounds with GPR151 ag. GPR151 PathHunter beta-arrestin cells, luminescence, 90 min; % of EA-reagent control over plate median. activation, % at 11.2 µM. 6,700 tested, under 10 active;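 active means mean percent activation across replicates above the confirmation screen cutoff of 4.91%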
GPR119 ag – activates human GPR119 in a GPR151 counter-screen. shares compounds with GPR151 ag. GPR119 PathHunter beta-arrestin cells, luminescence, 90 min; 0 = compound-well median, 100 = enzyme-acceptor control. activation, % at 11.2 µM. 6,700 compounds, 0.3% hits. AID 1508611;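 active means mean percent activation in the counterscreen above 29.09%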;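 further: counterscreen on off-target GPR119 to flag nonselective hits from the GPR151 activator screen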
An asterisk follows results filed as active; x = no result shown; ! = repeats disagree. An excerpt weighted towards active compounds, which were near 3.5% of everything screened.

SMILES	GPR151 ag	MITF inh	TEAD-YAP block	FBW7 activator	GPR151 conf act	GPR119 ag
CCOC(=O)c1cnc2ccc(C)cc2c1NCCN1CCOCC1	-1	-2	-6	0	x	x
CCCC(CCC)C(=O)Nc1cccnc1	0	-12	2	0	x	x
Cc1ccccc1N(C)S(=O)(=O)c1ccc2[nH]cc(C(=O)N3CCC(C)CC3)c(=O)c2c1	5.1*	10	17	0	0	2
O=C(Cn1nnc(-c2ccc(NC(=O)c3ccccc3F)cc2)n1)NCc1ccco1	0	17	-58	0	x	x
CC(=O)N/N=C(\C)CC(=O)Nc1ccc(Cl)c(Cl)c1	1	7	12	0	x	x
Cc1cc(OC(=O)c2c(F)cccc2Cl)c([N+](=O)[O-])c(=O)[nH]1	2	21	-9	0	x	x
Cc1[nH]c2ccccc2c1/C=N/NC(=O)c1cccnc1	5.2*	1	-13	0	-1	7
Cc1cccc(OCC(=O)Nc2cccc(C(=O)O)c2C)c1	6.0*	-7	-10	0	0	5
O=C(CN1CCCc2ccccc21)Nc1ccc(Br)cc1	12*	4	-3	0	0	5
O=C(NC1CC1)c1cnc(N2CCN(c3ccccn3)CC2)s1	5.0*	10	-17	0	1	3
O=C(C1CCN(Cc2ccc3c(c2)OCO3)CC1)N1CCOCC1	5.2*	26	-4	0	0	10
CC(=O)c1ccc(NC(=O)CSc2nc(C)nc3sc(C)c(C)c23)cc1	1	10	11	0	x	x
CSc1cccc(NC(=O)CCC(=O)N2CCSc3ccccc32)c1	17*	3	-1	0	0	-7
O=C(CN1CCC(n2nnc3cc(C(F)(F)F)ccc32)CC1)NNC(=O)c1ccco1	-1	8	3	0	x	x
COc1ccc(CCNC(=O)CCn2c(SCC(=O)Nc3cc(C)on3)nc3ccccc3c2=O)cc1OC	4.9*	8	3	0	-1	-17
CCN(CC)C(=O)COc1cc2oc(=O)c(CC(=O)OC)c(C)c2cc1Cl	7.1*	4	-4	0	0	-2
Cc1cc(C)nc(SCC(=O)NNC(=O)c2ccccc2Br)n1	6.0*	20	11	0	0	0
CCn1nc(C(=O)OCC(=O)Nc2cc([N+](=O)[O-])ccc2F)c2ccccc2c1=O	-1	4	-2	0	x	x
Fc1ccc(CNc2ncnc3c2c(-c2ccccc2)cn3-c2ccccc2)cc1	0	17	-2	1	x	x
CCOC1(OCC)N=C(N)C2(C#N)C(c3cccc(Br)c3)C12C#N (stereo not drawn)	1	23	-10	0	x	x
COC(=O)c1sc(NC(=O)CSc2ccc(Cl)cc2)c(C(=O)OC)c1C	2	13	-4	0	x	x
O=c1c(CN2CCN(Cc3ccsc3)C(CCO)C2)coc2ccccc12 (stereo not drawn)	-1	-8	-28	0	x	x
CCOC(=O)c1ccc(-c2ccc(/C=C(\C#N)c3[nH]nc(N)c3C#N)o2)cc1	-1	14	-10	0	x	x
CC(=O)Nc1ccc(S(=O)(=O)Nc2ccc3c(c2)OC2(CCCCC2)O3)cc1	1	9	11	0	x	x
CN(C)N1C(N)=C(C#N)C(c2cccc(Cl)c2Cl)C2=C1CCCC2=O (stereo not drawn)	5.1*	-8	-18	0	0	2
SMILES	GPR151 ag	MITF inh	TEAD-YAP block	FBW7 activator	GPR151 conf act	GPR119 ag
Cc1ccc(S(=O)(=O)NCC2(c3cccs3)CCOCC2)c(C)c1	7.3*	4	-1	0	1	-6
CCOc1ccc(/C=C(\C#N)c2[nH]nc(N)c2C#N)cc1OC	5.6*	5	-12	0	0	-7
Cc1cc(OCC(=O)NCc2nc(-c3ccccc3)no2)cc(C)c1Br	11*	8	8	0	0	-5
CCOc1cc(/C=C/c2[nH]c(=O)[nH]c(=O)c2[N+](=O)[O-])ccc1O	6.5*	3	1	0	0	-5
O=c1cc(-c2ccccc2)nc2nn[nH]n12	-6	3	12	0	x	x
NC(=O)C1(N2CCCCC2)CCN(S(=O)(=O)c2ccc(Cl)cc2)CC1	5.4*	-2	-9	0	0	3
COc1ccc(-c2c(C#N)c(N)n3c(nc4ccccc43)c2C#N)cc1OC	1	12	3	0	x	x
Cn1c(N)c(C(=O)c2cc(-c3ccccn3)nc3ccccc23)c(=O)n(C)c1=O	-1	2	-6	0	x	x
COc1ccc(NC2=C(Cl)C(=O)N(c3ccccc3OC)C2=O)cc1	1	-5	0	0	x	x

Screening data from PubChem BioAssay.
